This is an account of results in PubChem BioAssay.

The subject of test [1] is XIP peptide (Xip251-270) binding. The test is described as follows: XIP fragment 251-270 binding compounds – biochemical, small-molecule microarray, fluorescence 635/667 nm, 0.1 µg/mL protein, primary screen (AID 1182). Conditions: fluorescent protein binding, 635 nm, higher = more signal, called active from +8 up or from −8 down.
The next test relates to XIP peptide (Xip251-270). The test is described as follows: compounds binding XIP fragment 251-270 – biochemical, small-molecule microarray, fluorescence 635/667 nm, 0.5 µg/mL protein, primary screen (AID 1183). Conditions: fluorescence 635 nm, higher = more signal.
Test [2] in a line: blood-stage malaria parasite viability loss – strain 3D7, DAPI fluorescence, 100 nL, primary screen (AID 1184).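 Further: parasites grown inside human red blood cells in medium with human serum.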 Conditions: P. falciparum 3D7 growth, 3 d, higher = more signal.
For test [3], the target named is Homeobox protein Hox-A13 (Mus musculus) (UniProt Q62424). The experiment in a line: disruptors of Hoxa13 oligonucleotide interaction – biochemical, fluorescence polarization, labeled oligonucleotide, primary screen (AID 1185). Conditions: Hoxa13:DNA binding, 15 min, higher = more signal, called active from +8 up or from −8 down. Background: Polarisation of emitted light reports the rotation of a fluorescent probe.

Test [4] can be described thus: blockers of DNA damage checkpoint Chk1 activation – imaging, HeLa, hydroxyurea, phospho-Chk1 antibody, percent positive cells, primary screen (AID 1186). Conditions: hydroxyurea-induced phospho-Chk1 immunofluorescence imaging, higher = more signal.
The nature of test [5]: blockers of DNA damage checkpoint Chk1 activation – imaging, HeLa, hydroxyurea, phospho-Chk1 nuclear intensity, primary screen (AID 1187). Conditions: hydroxyurea-induced phospho-Chk1 immunofluorescence imaging, higher = more signal.

Activity calls are given as the source filed them. Unless noted, how the calls were made is not given here.

Sequence of Homeobox protein Hox-A13 (Mus musculus) (Q62424 whole entry, looked up): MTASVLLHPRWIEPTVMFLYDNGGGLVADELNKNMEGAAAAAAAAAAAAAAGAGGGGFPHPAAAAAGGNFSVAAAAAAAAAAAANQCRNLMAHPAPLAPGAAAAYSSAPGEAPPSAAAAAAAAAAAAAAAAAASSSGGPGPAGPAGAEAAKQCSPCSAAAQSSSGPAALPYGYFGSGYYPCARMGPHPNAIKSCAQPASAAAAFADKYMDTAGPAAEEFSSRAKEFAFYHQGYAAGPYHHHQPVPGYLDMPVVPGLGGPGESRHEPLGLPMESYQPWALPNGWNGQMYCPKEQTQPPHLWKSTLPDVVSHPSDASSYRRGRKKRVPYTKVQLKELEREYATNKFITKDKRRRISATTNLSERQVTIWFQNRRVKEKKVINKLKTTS

As for `CCCC[C@@H]1C[C@H]1[C@@H](NC(=O)c1cccs1)c1ccc(Cl)cc1`, the composite z-score was 0.0874 (inactive) in test [1] and -0.0771 with XIP peptide (Xip251-270). The z-score in test [2] was -0.911; in test [3], -0.736 (inactive); in test [4], -0.207 (inactive); in test [5] it was 0.205 (inactive).
`O=C1OCCC/C=C\[C@H]2OC34C=CCN(CCN5CCOCC5)C(=O)[C@H]3N(CCCCCO)C(=O)[C@@H]4C12` (stereo partly specified): the values for the composite z-score (in test [1]; in the test on XIP peptide (Xip251-270)) were 0.853 (inactive) and -0.733, respectively. For the same compound, the z-score in test [2] was 1.82; in test [3], -4.6 (inactive); in test [4], 0.564 (inactive); in test [5] it was 0.292 (inactive).
Consider `COc1ccc([Si](C)(C)[C@@H]2[C@@H](CCO)O[C@]3(C(=O)N(Cc4ccc(NC(=O)[C@H](C)O)cc4)c4ccccc43)[C@H]2C)cc1`, for which the composite z-score in test [1] is 0.894 (inactive); in the test with XIP peptide (Xip251-270), 0.752. In addition, the z-score is -2.79 in test [2], -4.05 (inactive) in test [3], -1.42 (inactive) in test [4] and -1.27 (inactive) in test [5].
As to `Cc1ccc([C@@H]2CC=C(C(=O)O)[C@H](c3ccccc3)N2S(=O)(=O)c2ccc(C)cc2)cc1`, the composite z-score in test [1] was 1.71 (inactive); in the test with XIP peptide (Xip251-270), 0.909. The z-score in test [2] is -0.745; in test [3] it was -7.09 (inactive); in test [4], -0.489 (inactive); in test [5] it was -0.824 (inactive).
`CCCC[C@H]1OB(O)C[C@H]2C1=C(COC)C[C@H]1C(=O)N(Cc3ccccc3)C(=O)[C@H]12`: the figures for the composite z-score (in test [1]; in the test on XIP peptide (Xip251-270)) were 0.2 (inactive) and 0.0845, respectively. The z-score is -0.386 in test [2], -6.5 (inactive) in test [3], -0.669 (inactive) in test [4] and -0.331 (inactive) in test [5].
As for `COC(=O)[C@@]1(Cc2ccc(OC)cc2)[C@H]2c3cc(C(=O)N(C)C)n(Cc4ccc(C)c(F)c4F)c3C[C@H]2CN1C(=O)c1ccccc1`, the composite z-score was -0.0903 (inactive) in test [1] and 0.465 in the test on XIP peptide (Xip251-270). Further, the z-score is -1.13 in test [2], -1.93 (inactive) in test [3], 0.758 (inactive) in test [4] and 0.0937 (inactive) in test [5].
Regarding `CC(C)[Si](OCC[C@H]1O[C@]2(C(=O)N(Cc3ccccc3)c3ccccc32)[C@@H](C)[C@@H]1[Si](C)(C)O)(C(C)C)C(C)C`, the composite z-score was -0.177 (inactive) in test [1] and 0.457 with XIP peptide (Xip251-270). In addition, the z-score in test [2] is -1.94; in test [3] it was -0.292 (inactive); in test [4], -0.558 (inactive); in test [5] it was -0.322 (inactive).
As to `CC(C)NC(=O)[C@@]1(Cc2ccccc2I)c2ccccc2C(=O)N(C2CCCCC2)[C@H]1c1ccc(CO)cc1`, the composite z-score in test [1] was 1.02 (inactive); in the test on XIP peptide (Xip251-270), 0.84. Also, the z-score is -1.89 in test [2], -4.58 (inactive) in test [3], 0.551 (inactive) in test [4] and 0.615 (inactive) in test [5].
`C#CCNC(/C=C/c1ccccc1)CO` (stereo unspecified): the composite z-score in test [1] is -0.447 (inactive); with XIP peptide (Xip251-270) it was 0.0391. The z-score in test [2] is -0.414; in test [3], -1.21 (inactive); in test [4], 0.0357 (inactive); in test [5], 0.237 (inactive).
Regarding `COC(=O)[C@@]1(Cc2ccc(OC)cc2)[C@H]2c3cc(C(=O)N(C)C)n(CCc4ccc(OC)c(Br)c4)c3C[C@H]2CN1C(=O)c1ccccc1`, the composite z-score in test [1] was 0.717 (inactive); in the test with XIP peptide (Xip251-270), 0.351. Moreover, the z-score in test [2] is -1.28; in test [3] it was -0.511 (inactive); in test [4], 1.02 (inactive); in test [5] it was 0.463 (inactive).
As for `Cc1ccc(S[C@]2(C(=O)NC(C)C)CC(=O)N(Cc3cc(C(F)(F)F)cc(C(F)(F)F)c3)[C@@H]2c2ccc(CO)cc2I)cc1`, the figures for the composite z-score (in test [1]; with XIP peptide (Xip251-270)) were 0.351 (inactive) and 0.667, respectively. The z-score in test [2] was 0.201; in test [3], -2.81 (inactive); in test [4], 0.392 (inactive); in test [5], 0.52 (inactive).
Turning to `O=C1c2ccccc2[C@](Cc2ccccc2I)(C(=O)O)[C@H](c2ccc(CO)cc2)N1C1CCCCC1`, the composite z-score was 1.87 (inactive) in test [1] and 0.734 in the test with XIP peptide (Xip251-270). Besides, the z-score in test [2] is -1.49; in test [3], -2.96 (inactive); in test [4], -0.225 (inactive); in test [5], -0.395 (inactive).
As for `O=C1C2C=CC(C(O)C(c3ccccc3)c3ccccc3)N(Nc3ccc([N+](=O)[O-])cc3)C2C(=O)N1c1ccccc1` (stereo unspecified), the composite z-score in test [1] is -0.0268 (inactive); with XIP peptide (Xip251-270) it was 0.747. The z-score in test [2] was 0.535; in test [3], -1.88 (inactive); in test [4], 0.349 (inactive); in test [5] it was 0.0443 (inactive).
Turning to `C[N+](C)(C)CCCC[C@@H]1NC(=O)[C@H]2C[C@@H](C(=O)NCc3ccc(F)cc3)[C@@H](c3cccc(OCCO)c3)N2C1=O`, the results for the composite z-score (in test [1]; in the test on XIP peptide (Xip251-270)) were 1.61 (inactive) and 0.675, respectively. Further, the z-score in test [2] was 0.13; in test [3], -1.22 (inactive); in test [4] it was 0.06 (inactive); in test [5], 0.274 (inactive).
Regarding `C=CC[C@]1(C(N)=O)N=C(c2ccc(OCCCO)cc2)O[C@H]1c1ccccc1CN=[N+]=[N-]`, the composite z-score in test [1] was 0.914 (inactive); in the test with XIP peptide (Xip251-270), -0.313. For the same compound, the z-score in test [2] was -2.04; in test [3] it was -2.82 (inactive); in test [4] it was -0.273 (inactive); in test [5], 0.168 (inactive).
Turning to `CO[C@H]1O[C@H](CO)[C@@H](OC(=O)Nc2ccccc2)[C@H](OC(=O)Nc2ccc3c(c2)OCO3)[C@@H]1OC(=O)Nc1ccc2c(c1)OCO2`, the values for the composite z-score (in test [1]; with XIP peptide (Xip251-270)) were 2.23 (inactive) and 0.863, respectively. Also, the z-score was -1.9 in test [2], -9.6 (active) in test [3], 0.149 (inactive) in test [4] and 0.121 (inactive) in test [5].
